Assays:
Assay in all cases: DAPPL (digital affinity profiling via proximity ligation, sequencing); 10 mM Tris-HCl pH 7.5, 50 mM NaCl, 1 mM DTT, 4% glycerol, room temperature, 30 min; GST-TFs on glutathione beads, 16-mer random dsDNA library, 0.1% formaldehyde crosslink after washing; high values mean tight binding
FEV = molecular target: T1, FEV (Homo sapiens, UniProt Q99581 1-238); conditions: protein: recombinant; tags: N-terminal GST; dsDNA, one strand shown
T1 sequence: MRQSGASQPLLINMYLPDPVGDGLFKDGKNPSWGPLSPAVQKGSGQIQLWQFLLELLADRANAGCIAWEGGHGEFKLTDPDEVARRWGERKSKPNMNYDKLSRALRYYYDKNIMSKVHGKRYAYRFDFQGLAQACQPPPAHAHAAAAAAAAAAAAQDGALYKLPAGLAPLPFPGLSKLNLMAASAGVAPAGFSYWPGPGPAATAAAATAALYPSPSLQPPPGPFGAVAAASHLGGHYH
Procedure, shortened: (§1)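 In yeast, human transcription factors were expressed with a GST fusion, then pulled down on glutathione beads and given DNA barcodes. Pooled with a tag-only sample, they were exposed to 200 nmole of a 16-mer random double-stranded DNA library (Tris/NaCl/DTT/glycerol buffer, room temperature, 30 min), washed, crosslinked with 0.1% formaldehyde, proximity-ligated using BsaI/T4 ligase for 1 h at 37 °C, PCR-amplified and read on an Illumina NextSeq500. Each hexamer's frequency of reads for a factor, divided by the matching frequency for the tag-only sample, gives the binding signal.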

ETV5 = ETV5 (Homo sapiens, UniProt P41161 1-510); conditions: protein: recombinant; tags: N-terminal GST; dsDNA, one strand shown
Procedure, shortened: as §1

HSF1 = HSF1 (Homo sapiens, UniProt Q00613 1-529); conditions: protein: recombinant; tags: N-terminal GST; chain copies: 3; dsDNA, one strand shown
Procedure, shortened: as §1

SPIC = molecular target: T2, SPIC (Homo sapiens, UniProt Q8N5J4 1-248); conditions: protein: recombinant; tags: N-terminal GST; dsDNA, one strand shown
T2 sequence: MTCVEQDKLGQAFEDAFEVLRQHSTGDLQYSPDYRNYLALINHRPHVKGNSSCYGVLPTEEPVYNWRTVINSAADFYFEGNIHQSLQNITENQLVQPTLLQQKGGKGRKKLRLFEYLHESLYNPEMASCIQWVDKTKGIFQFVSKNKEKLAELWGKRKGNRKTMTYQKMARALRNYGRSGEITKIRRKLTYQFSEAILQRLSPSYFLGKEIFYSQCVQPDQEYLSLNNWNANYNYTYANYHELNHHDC
Procedure, shortened: as §1

ELF4 = ELF4 (Homo sapiens, UniProt Q99607 1-663); conditions: protein: recombinant; tags: N-terminal GST; dsDNA, one strand shown
Procedure, shortened: as §1

ELK4 = molecular target: T3, ELK4 (Homo sapiens, UniProt P28324-2 1-405); conditions: protein: recombinant; tags: N-terminal GST; dsDNA, one strand shown
T3 sequence: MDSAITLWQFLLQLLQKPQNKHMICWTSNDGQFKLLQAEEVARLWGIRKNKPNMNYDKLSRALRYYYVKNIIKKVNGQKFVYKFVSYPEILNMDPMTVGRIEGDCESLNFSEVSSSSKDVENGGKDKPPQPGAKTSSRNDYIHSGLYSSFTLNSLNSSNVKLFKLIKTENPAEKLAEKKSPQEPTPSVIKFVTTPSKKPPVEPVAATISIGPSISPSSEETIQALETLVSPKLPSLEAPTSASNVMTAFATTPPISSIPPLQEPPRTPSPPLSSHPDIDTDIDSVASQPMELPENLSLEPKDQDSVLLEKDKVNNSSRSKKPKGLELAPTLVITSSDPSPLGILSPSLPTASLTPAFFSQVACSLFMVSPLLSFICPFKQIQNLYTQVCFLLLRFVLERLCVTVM
Procedure, shortened: as §1

ETV2 = molecular target: T4, ETV2 (Homo sapiens, UniProt O00321 1-342); conditions: protein: recombinant; tags: N-terminal GST; dsDNA, one strand shown
T4 sequence: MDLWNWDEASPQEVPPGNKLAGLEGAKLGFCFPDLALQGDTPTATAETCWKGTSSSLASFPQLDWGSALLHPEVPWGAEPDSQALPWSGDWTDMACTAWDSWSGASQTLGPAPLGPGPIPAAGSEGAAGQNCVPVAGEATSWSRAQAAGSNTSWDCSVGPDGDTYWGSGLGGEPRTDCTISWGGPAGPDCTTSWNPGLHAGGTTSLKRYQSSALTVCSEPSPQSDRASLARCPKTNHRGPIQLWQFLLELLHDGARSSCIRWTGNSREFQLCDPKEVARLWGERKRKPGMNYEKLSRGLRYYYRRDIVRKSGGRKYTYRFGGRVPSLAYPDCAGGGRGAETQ
Procedure, shortened: as §1

ELF3 = molecular target: T5, ELF3 (Homo sapiens, UniProt P78545 1-371); conditions: protein: recombinant; tags: N-terminal GST; dsDNA, one strand shown
T5 sequence: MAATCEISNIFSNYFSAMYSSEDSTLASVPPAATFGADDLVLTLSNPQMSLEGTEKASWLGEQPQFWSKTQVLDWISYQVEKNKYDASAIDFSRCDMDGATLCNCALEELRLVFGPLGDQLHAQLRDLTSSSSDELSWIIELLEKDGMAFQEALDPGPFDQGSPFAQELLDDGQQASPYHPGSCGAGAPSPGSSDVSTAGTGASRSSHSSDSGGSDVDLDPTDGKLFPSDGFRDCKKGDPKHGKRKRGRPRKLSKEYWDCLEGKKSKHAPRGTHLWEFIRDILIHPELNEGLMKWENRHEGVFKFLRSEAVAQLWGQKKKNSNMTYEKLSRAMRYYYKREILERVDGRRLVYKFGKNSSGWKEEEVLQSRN
Procedure, shortened: as §1

CRX = CRX (Homo sapiens, UniProt O43186 1-299); conditions: protein: recombinant; tags: N-terminal GST; dsDNA, one strand shown
Procedure, shortened: as §1

ETV1 = ETV1 (Homo sapiens, UniProt P50549 1-477); conditions: protein: recombinant; tags: N-terminal GST; dsDNA, one strand shown
Procedure, shortened: as §1

ERF = molecular target: T6, ERF (Homo sapiens, UniProt P50548 1-548); conditions: protein: recombinant; tags: N-terminal GST; dsDNA, one strand shown
T6 sequence: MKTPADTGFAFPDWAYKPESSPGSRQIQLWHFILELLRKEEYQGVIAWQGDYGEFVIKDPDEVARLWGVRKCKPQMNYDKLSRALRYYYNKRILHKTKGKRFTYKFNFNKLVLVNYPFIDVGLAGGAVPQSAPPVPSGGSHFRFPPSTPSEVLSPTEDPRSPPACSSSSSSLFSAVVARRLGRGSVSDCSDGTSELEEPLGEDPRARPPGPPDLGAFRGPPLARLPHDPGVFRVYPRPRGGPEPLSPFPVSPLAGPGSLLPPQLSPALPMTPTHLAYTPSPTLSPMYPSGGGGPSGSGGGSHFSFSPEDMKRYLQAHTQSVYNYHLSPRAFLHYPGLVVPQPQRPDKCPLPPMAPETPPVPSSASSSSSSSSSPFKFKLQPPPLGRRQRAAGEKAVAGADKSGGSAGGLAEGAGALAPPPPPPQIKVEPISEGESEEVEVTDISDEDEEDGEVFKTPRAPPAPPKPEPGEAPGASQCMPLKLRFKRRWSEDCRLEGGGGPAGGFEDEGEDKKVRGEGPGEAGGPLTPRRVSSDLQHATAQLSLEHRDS
Procedure, shortened: as §1

ETV3L = molecular target: T7, ETV3L (Homo sapiens, UniProt Q6ZN32 1-361); conditions: protein: recombinant; tags: N-terminal GST; dsDNA, one strand shown
T7 sequence: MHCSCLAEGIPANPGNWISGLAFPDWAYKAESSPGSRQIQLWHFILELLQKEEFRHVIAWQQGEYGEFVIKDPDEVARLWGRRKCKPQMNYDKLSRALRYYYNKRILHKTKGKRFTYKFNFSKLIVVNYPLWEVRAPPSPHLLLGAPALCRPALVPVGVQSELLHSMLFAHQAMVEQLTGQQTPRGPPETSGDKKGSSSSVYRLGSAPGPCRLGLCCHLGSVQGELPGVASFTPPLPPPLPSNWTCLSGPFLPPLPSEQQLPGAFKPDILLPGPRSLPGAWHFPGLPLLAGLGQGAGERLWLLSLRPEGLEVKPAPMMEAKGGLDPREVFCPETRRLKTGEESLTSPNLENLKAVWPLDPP
Procedure, shortened: as §1

ETS2 = molecular target: T8, ETS2 (Homo sapiens, UniProt P15036 1-469); conditions: protein: recombinant; tags: N-terminal GST; dsDNA, one strand shown
T8 sequence: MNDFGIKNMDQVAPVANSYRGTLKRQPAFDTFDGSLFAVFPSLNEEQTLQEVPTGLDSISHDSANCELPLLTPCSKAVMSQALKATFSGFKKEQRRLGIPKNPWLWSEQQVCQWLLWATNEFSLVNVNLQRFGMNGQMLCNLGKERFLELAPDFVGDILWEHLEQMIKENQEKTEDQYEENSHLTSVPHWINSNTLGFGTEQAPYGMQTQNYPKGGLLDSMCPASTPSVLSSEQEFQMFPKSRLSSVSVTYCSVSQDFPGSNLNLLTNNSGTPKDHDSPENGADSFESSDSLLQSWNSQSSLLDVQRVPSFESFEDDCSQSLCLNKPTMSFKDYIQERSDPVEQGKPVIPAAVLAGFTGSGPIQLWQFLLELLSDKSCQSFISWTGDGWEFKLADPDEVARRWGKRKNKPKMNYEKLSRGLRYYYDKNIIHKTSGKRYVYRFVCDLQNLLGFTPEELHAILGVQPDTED
Procedure, shortened: as §1

SPDEF = molecular target: T9, SPDEF (Homo sapiens, UniProt O95238 1-335); conditions: protein: recombinant; tags: N-terminal GST; dsDNA, one strand shown
T9 sequence: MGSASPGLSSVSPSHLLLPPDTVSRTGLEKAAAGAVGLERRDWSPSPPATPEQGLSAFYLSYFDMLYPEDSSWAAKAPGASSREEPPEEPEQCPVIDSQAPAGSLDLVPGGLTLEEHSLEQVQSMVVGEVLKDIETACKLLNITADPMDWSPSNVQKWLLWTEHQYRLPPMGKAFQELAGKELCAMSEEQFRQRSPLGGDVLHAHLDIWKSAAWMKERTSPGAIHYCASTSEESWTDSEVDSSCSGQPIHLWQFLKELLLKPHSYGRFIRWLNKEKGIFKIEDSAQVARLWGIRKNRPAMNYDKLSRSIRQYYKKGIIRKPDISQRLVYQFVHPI
Procedure, shortened: as §1

ETV7 = molecular target: T10, ETV7 (Homo sapiens, UniProt Q9Y603 1-341); conditions: protein: recombinant; tags: N-terminal GST; dsDNA, one strand shown
T10 sequence: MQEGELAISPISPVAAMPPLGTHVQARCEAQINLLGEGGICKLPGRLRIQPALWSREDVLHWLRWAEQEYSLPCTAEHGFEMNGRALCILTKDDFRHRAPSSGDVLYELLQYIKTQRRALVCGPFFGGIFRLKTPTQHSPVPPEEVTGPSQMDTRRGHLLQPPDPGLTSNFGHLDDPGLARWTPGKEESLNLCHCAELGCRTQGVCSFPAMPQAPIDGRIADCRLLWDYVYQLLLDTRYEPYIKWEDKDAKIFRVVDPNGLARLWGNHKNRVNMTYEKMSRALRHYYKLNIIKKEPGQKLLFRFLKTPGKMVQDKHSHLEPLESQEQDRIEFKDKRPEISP
Procedure, shortened: as §1

ELF5 = molecular target: T11, ELF5 (Homo sapiens, UniProt Q9UKW6-2 1-255); conditions: protein: recombinant; tags: N-terminal GST; dsDNA, one strand shown
T11 sequence: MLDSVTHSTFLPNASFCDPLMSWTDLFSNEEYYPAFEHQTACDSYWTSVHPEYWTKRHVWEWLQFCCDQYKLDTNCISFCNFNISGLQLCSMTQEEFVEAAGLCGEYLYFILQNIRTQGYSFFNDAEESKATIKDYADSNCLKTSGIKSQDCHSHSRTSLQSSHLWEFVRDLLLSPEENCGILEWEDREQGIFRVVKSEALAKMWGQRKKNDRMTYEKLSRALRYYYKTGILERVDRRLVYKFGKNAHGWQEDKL
Procedure, shortened: as §1

ETV3 = molecular target: T12, ETV3 (Homo sapiens, UniProt P41162-2 1-143); conditions: protein: recombinant; tags: N-terminal GST; dsDNA, one strand shown
T12 sequence: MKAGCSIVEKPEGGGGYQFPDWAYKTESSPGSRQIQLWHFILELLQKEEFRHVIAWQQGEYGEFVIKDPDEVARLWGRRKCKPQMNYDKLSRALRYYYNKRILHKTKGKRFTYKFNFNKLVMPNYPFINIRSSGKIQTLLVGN
Procedure, shortened: as §1

ETV6 = ETV6 (Homo sapiens, UniProt P41212 1-452); conditions: protein: recombinant; tags: N-terminal GST; dsDNA, one strand shown
Procedure, shortened: as §1

ETV5, sequence (P41161 whole entry): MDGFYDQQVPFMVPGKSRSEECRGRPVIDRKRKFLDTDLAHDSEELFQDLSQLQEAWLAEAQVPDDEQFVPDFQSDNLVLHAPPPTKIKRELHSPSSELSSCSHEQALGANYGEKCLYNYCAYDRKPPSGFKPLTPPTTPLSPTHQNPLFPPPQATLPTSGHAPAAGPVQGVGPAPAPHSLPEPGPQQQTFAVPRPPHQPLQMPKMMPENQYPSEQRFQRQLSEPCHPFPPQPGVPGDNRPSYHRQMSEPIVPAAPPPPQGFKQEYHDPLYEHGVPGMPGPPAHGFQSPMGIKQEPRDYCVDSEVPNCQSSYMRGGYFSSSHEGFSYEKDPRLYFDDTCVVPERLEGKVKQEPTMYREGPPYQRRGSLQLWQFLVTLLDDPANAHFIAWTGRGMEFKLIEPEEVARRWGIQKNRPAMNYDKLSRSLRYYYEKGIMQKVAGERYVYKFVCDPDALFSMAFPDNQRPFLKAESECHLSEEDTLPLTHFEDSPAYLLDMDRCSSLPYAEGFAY
ETV1, sequence (P50549 whole entry): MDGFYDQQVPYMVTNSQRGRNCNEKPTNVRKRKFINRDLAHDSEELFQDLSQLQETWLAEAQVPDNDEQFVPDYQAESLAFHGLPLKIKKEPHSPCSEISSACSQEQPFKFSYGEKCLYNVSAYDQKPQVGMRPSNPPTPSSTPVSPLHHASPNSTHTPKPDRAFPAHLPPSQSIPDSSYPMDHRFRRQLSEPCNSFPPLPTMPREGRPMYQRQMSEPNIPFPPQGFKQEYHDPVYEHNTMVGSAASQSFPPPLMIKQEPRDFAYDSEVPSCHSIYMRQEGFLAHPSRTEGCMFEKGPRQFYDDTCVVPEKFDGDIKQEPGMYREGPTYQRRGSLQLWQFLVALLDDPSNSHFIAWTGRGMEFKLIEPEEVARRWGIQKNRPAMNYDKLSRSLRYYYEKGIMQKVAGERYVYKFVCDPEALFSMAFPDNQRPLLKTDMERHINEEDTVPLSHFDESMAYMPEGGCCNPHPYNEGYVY
ELF4, sequence (Q99607 whole entry): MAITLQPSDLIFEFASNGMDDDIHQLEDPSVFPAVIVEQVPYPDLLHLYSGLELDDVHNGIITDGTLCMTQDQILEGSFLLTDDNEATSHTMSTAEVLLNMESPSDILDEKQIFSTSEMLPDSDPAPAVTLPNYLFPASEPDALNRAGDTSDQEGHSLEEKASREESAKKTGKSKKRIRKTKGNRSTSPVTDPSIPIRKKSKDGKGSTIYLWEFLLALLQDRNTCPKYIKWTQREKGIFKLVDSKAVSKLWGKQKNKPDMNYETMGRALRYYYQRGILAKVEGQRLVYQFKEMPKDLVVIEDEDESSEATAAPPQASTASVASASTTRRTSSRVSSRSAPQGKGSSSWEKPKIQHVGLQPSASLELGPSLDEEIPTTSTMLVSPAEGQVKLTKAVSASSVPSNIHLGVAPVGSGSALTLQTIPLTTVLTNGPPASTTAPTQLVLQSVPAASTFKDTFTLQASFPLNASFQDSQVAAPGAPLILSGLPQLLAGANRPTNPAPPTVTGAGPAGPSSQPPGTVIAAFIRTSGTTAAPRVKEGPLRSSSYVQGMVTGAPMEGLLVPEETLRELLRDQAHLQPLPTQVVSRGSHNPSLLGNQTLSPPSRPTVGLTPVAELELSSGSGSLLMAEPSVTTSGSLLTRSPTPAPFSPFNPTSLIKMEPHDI
HSF1, sequence (Q00613 whole entry): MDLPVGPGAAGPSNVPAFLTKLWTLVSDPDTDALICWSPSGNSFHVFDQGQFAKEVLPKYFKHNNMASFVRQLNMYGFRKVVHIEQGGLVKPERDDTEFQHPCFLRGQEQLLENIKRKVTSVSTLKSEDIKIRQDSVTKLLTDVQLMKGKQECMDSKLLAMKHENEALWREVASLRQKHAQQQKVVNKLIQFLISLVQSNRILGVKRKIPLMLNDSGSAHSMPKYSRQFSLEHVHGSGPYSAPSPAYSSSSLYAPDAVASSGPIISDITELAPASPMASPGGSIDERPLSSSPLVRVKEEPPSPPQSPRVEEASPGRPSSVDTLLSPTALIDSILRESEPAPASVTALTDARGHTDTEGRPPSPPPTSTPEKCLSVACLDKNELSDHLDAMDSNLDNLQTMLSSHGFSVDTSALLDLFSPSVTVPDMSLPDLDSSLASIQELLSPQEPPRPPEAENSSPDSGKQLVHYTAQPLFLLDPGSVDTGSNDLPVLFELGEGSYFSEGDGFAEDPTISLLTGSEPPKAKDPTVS
ETV6, sequence (P41212 whole entry): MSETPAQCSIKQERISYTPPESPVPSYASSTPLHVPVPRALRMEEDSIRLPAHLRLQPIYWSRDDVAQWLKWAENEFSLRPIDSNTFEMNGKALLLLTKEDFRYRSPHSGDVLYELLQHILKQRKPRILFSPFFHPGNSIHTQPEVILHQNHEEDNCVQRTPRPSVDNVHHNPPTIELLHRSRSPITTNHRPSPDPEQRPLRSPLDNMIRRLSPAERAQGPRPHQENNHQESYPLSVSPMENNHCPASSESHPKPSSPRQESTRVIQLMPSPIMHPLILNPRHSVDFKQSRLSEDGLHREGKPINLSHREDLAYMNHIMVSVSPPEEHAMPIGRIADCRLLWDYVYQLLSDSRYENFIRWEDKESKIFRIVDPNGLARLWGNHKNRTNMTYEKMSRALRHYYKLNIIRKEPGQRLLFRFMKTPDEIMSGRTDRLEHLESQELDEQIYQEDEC
CRX, sequence (O43186 whole entry): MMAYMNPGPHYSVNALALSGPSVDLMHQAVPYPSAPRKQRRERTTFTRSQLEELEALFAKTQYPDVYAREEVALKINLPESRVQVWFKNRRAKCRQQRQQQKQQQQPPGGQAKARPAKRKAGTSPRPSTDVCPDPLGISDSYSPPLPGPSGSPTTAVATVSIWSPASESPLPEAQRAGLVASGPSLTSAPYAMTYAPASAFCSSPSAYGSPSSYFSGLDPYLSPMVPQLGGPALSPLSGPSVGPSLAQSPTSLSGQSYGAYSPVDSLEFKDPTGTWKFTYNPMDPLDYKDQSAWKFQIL

Sequence: CTCCTG
- binding signal (FEV): 1.57 fold enrichment (6-mer frequency, TF over GST control)
- binding signal (ETV5): 1.71 fold enrichment (6-mer frequency, TF over GST control)
- binding signal (HSF1): 1.52 fold enrichment (6-mer frequency, TF over GST control)
- binding signal (SPIC): 1.37 fold enrichment (6-mer frequency, TF over GST control)
- binding signal (ELF4): 1.65 fold enrichment (6-mer frequency, TF over GST control)
- binding signal (ELK4): 1.35 fold enrichment (6-mer frequency, TF over GST control)
- binding signal (ETV2): 1.62 fold enrichment (6-mer frequency, TF over GST control)
- binding signal (ELF3): 1.47 fold enrichment (6-mer frequency, TF over GST control)
- binding signal (CRX): 1.46 fold enrichment (6-mer frequency, TF over GST control)
- binding signal (ETV1): 1.79 fold enrichment (6-mer frequency, TF over GST control)
- binding signal (ERF): 1.49 fold enrichment (6-mer frequency, TF over GST control)
- binding signal (ETV3L): 1.72 fold enrichment (6-mer frequency, TF over GST control)
- binding signal (ETS2): 1.86 fold enrichment (6-mer frequency, TF over GST control)
- binding signal (SPDEF): 1.6 fold enrichment (6-mer frequency, TF over GST control)
- binding signal (ETV7): 1.64 fold enrichment (6-mer frequency, TF over GST control)
- binding signal (ELF5): 1.6 fold enrichment (6-mer frequency, TF over GST control)
- binding signal (ETV3): 1.43 fold enrichment (6-mer frequency, TF over GST control)
- binding signal (ETV6): 1.59 fold enrichment (6-mer frequency, TF over GST control)

From paper PMC7862700, “An all-to-all approach to the identification of sequence-specific readers for epigenetic DNA modifications on cytosine”
